Reference: the supplement of paper PMC7380943
Counter-ions that a name gives are not always drawn.

Experiments:
[1] = system: CLZ3 (HCA2 human fibroblast dual HR-NHEJ reporter); test: NHEJ repair efficiency (GFP+ cells) relative to control (log10 fold); higher = more non-homologous end joining; conditions: 5 µM; doxycycline 0.5 ug/mL
[2] = system: CLZ3 (HCA2 human fibroblast dual HR-NHEJ reporter); test: HR repair efficiency (tdTomato+ cells) relative to control (log10 fold); higher = more homologous recombination; conditions: 5 µM; doxycycline 0.5 ug/mL
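Throughout, for HR repair efficiency (tdTomato+ cells) relative to control: compound given one day before doxycycline, which switches on I-SceI endonuclease expression to create double-strand breaks within the integrated reporter.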
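Throughout, for NHEJ repair efficiency (GFP+ cells) relative to control: compound given one day ahead of doxycycline, which switches on I-SceI endonuclease to cut the chromosomally integrated reporter and create DSBs.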

Compound | NHEJ repair efficiency (log10) [1] | HR repair efficiency (log10) [2]
C[N+]1(C)CCCC1C(=O)O (configuration not stated) [Stachydrine Hydrochloride] | -0.0485 | 0.12
C[C@H]1[C@H](C)CC[C@]2(C(=O)O[C@@H]3O[C@H](CO[C@@H]4O[C@H](CO)[C@@H](O[C@@H]5O[C@@H](C)[C@H](O)[C@@H](O)[C@H]5O)[C@H](O)[C@H]4O)[C@@H](O)[C@H](O)[C@H]3O)CC[C@]3(C)C(=CC[C@@H]4[C@@]5(C)C[C@@H](O)[C@H](O)[C@@](C)(CO)[C@@H]5[C@H](O)C[C@]43C)[C@H]12 [Madecassoside] | 0.0946 | 0.19
O=c1c(O)c(-c2ccc(O)cc2O)oc2cc(O)cc(O)c12 [Morin] | 0.0612 | 0.0351
O=c1c(O)c(-c2cc(O)c(O)c(O)c2)oc2cc(O)cc(O)c12 [Myricetin] | 0.0547 | 0.02
COc1cc([C@H]2OC[C@H]3[C@@H]2CO[C@@H]3c2ccc(O[C@@H]3O[C@H](CO)[C@@H](O)[C@H](O)[C@H]3O)c(OC)c2)ccc1O[C@@H]1O[C@H](CO)[C@@H](O)[C@H](O)[C@H]1O [PinoresinolDiglucoside] | -0.0902 | -0.138
COc1c(O)cc2oc(-c3ccccc3)cc(=O)c2c1O [Oroxylin A] | 0.0844 | 0.0534
C[C@H](CCC(=O)O)[C@H]1CC[C@H]2[C@@H]3[C@H](O)C[C@@H]4C[C@H](O)CC[C@]4(C)[C@H]3C[C@H](O)[C@]12C [Cholic acid] | -0.0347 | -0.0733
O=c1c(O[C@@H]2O[C@H](CO)[C@@H](O)[C@H](O)[C@H]2O[C@@H]2O[C@H](CO)[C@@H](O)[C@H](O)[C@H]2O)c(-c2ccc(O)c(O)c2)oc2cc(O)cc(O)c12 [Baimaside] | 0.0574 | 0.114
COc1ccc(CCC(=O)c2c(O)cc(OC3OC(CO)C(O)C(O)C3OC3OC(C)C(O)C(O)C3O)cc2O)cc1O (configuration not stated) [Neosperidin Dihydrochalcone] | -0.0639 | 0.0209
COc1cc2c(c(OC)c1OC)-c1c(cc(OC)c(OC)c1OC)C[C@H](C)[C@H](C)C2 [Schisandrin A] | -0.121 | -0.0756
COc1cc2oc(=O)ccc2c(OC)c1O [Fraxinol] | 0.0138 | 0.0872
C=C(CCC=C(C)C)[C@H]1CC[C@]2(C)[C@@H]1[C@H](O)C[C@@H]1[C@@]3(C)CC[C@H](O)C(C)(C)[C@@H]3[C@@H](O[C@@H]3O[C@H](CO)[C@@H](O)[C@H](O)[C@H]3O)C[C@]12C [Ginsenoside Rk3] | 0.000935 | 0.0532
O=C(C=Cc1ccc(O)c(O)c1)O[C@H]1[C@H](O)C[C@](O)(C(=O)O)C[C@H]1OC(=O)C=Cc1ccc(O)c(O)c1 [Isochlorogenic acid C] | 0.118 | 0.0227
O=c1c(-c2ccc(O)cc2)coc2cc(O)cc(O)c12 [Genistein] | -0.0971 | -0.179
NCCCC(=O)O [g-Aminobutyric acid] | 0.0698 | 0.0647
O=C(O)/C=C/c1ccc(O)c(O)c1 [Caffeic acid] | 0.0395 | 0.0424
CC1=C[C@]2(O)O[C@@]3(CC2=C(C)C)[C@@H](C)CC[C@@H]13 [Curcumenol] | 0.129 | 0.132
COc1cc(OC)c(CCC(=O)c2ccc(O)cc2)c(OC)c1 | -0.0337 | 0.0988
CCCCC/C=C\C/C=C\CCCCCCCC(=O)O [Linoleic Acid] | 0.0448 | -0.0026

Compound | NHEJ repair efficiency (log10) [1] | HR repair efficiency (log10) [2]
C=C(C(=O)O)[C@@H]1CC[C@@H](C)[C@@H]2CCC(C)=C[C@@H]21 [Artemisinic acid] | 0.0135 | 0.116
CC1=C2C(=O)O[C@@H](c3ccoc3)[C@]2(C)CCC1 [Fraxinellone] | 0.105 | 0.113
CC(=O)O[C@H]1[C@H](OCCc2ccc(O)c(O)c2)O[C@H](CO)[C@@H](OC(=O)/C=C/c2ccc(O)c(O)c2)[C@@H]1O[C@@H]1O[C@@H](C)[C@H](O)[C@@H](O)[C@H]1O [2-Acetylacteoside] | -0.00932 | -0.164
COc1cc(-c2coc3cc4c(c(OC)c3c2=O)OCO4)cc(OC)c1OC [Irisflorentin] | -0.0524 | 0.0727
COC(=O)C1=CO[C@@H](O[C@@H]2O[C@H](CO)[C@@H](O)[C@H](O)[C@H]2O)[C@@H]2C(CO)=CC[C@H]12 [Geniposide] | -0.0355 | 0.172
CC=C1[C@H](O[C@@H]2O[C@H](CO)[C@@H](O)[C@H](O)[C@H]2O)OC=C(C(=O)OC)[C@H]1CC(=O)OC[C@H]1O[C@@H](OCCc2ccc(O)cc2)[C@H](O)[C@@H](O)[C@@H]1O (stereo in doubt) [Specnuezhenide] | 0.00632 | 0.0832
CC(CC(=O)C[C@@H](C)[C@H]1CC(=O)[C@@]2(C)C3=C(C(=O)C[C@]12C)[C@@]1(C)CCC(=O)C(C)(C)[C@@H]1C[C@@H]3O)C(=O)O (some centres not stated) [Ganoderic Acid D] | 0.113 | -0.241
COc1c2c(cc3oc(C)cc(=O)c13)O[C@H](C(C)(C)O)C2 [5-O-Methylvisamminol] | -0.159 | -0.14
c1ccc2c(c1)OC1c3ccccc3OCC21 (configuration not stated) [Pterocarpan] | 0.112 | -0.0555
CCOC(=O)/C=C/c1ccc(O)c(O)c1 [Ethyl Caffeate] | 0.0562 | 0.0777
O=C(/C=C/c1ccc(O)c(O)c1)OC1CC(OC(=O)/C=C/c2ccc(O)c(O)c2)(C(=O)O)CC(O)C1O (configuration not stated) [1,3-Dicaffeoylquinic Acid] | 0.0818 | -0.0122
COc1c2c(cc3c1-c1c(cc4c(c1OC)OCO4)C[C@H](C)[C@H](C)C3)OCO2 [Schisandrin C] | -0.137 | 0.0438
C=CCc1ccc(OC)c(OC)c1 [Methyleugenol] | 0.14 | 0.161
COc1ccc(-c2coc3cc(O)cc(O)c3c2=O)cc1 [Biochanin A] | -0.0507 | 0.0228
C[C@@H]1C(=O)O[C@H](C)[C@H]1C[C@@H](O)[C@](C)(O)[C@H]1CC[C@@]2(O)C3=CC(=O)[C@@H]4C[C@@H](O)[C@@H](O)C[C@]4(C)[C@H]3CC[C@]12C [Cyasterone] | 0.00995 | 0.0455
CC(C)=CCC[C@](C)(O[C@@H]1O[C@H](CO)[C@@H](O)[C@H](O)[C@H]1O)[C@H]1CC[C@]2(C)[C@@H]1[C@H](O)C[C@@H]1[C@@]3(C)CC[C@H](O[C@@H]4O[C@H](CO)[C@@H](O)[C@H](O)[C@H]4O[C@@H]4O[C@H](CO)[C@@H](O)[C@H](O)[C@H]4O)C(C)(C)[C@@H]3CC[C@]12C [Ginsenoside Rd] | 0.0871 | 0.0615
CC[C@]12CCCN3CCc4c(n(c5ccccc45)[C@@](O)(C(=O)OC)C1)[C@@H]32 [Vincamine] | 0.104 | 0.0346
Cc1ccc(C(C)C)c(O)c1 [Thymol] | 0.108 | 0.0691
O=C(O)/C=C/c1ccc(O)c(O)c1 [Caffeic Acid] | 0.0711 | 0.156

Compound | NHEJ repair efficiency (log10) [1] | HR repair efficiency (log10) [2]
O=C(O)CC(O)C(=O)O (configuration not stated) [Malic Acid] | -0.069 | -0.141
O=C(O)[C@H]1O[C@@H](Oc2cc3oc(-c4ccccc4)cc(=O)c3c(O)c2O)[C@H](O)[C@@H](O)[C@@H]1O [Baicalin] | -0.073 | 0.053
CCCCCCC[C@H](O)CC(=O)CCc1ccc(O)c(OC)c1 [8-Gingerol] | 0.00172 | 0.0341
CC1(C)CC[C@]2(C(=O)O)CC[C@]3(C)C(=CC[C@@H]4[C@@]5(C)CC[C@H](O[C@@H]6O[C@H](C(=O)O)[C@@H](O)[C@H](O[C@@H]7OC[C@@H](O)[C@H](O)[C@H]7O)[C@H]6O)C(C)(C)[C@@H]5CC[C@]43C)[C@@H]2C1 [Momordin Ic] | 0.0282 | -0.203
O=c1cc(-c2ccccc2)oc2cc(O)cc(O)c12 [Chrysin] | 0.01 | -0.15
O=c1c2ccccc2nc2n1CCc1c-2[nH]c2ccccc12 [Rutecarpine] | -0.038 | -0.0255
C[C@@H]1CC[C@@]2(OC1)O[C@H]1C[C@H]3[C@@H]4CC=C5C[C@@H](O[C@@H]6O[C@H](CO)[C@@H](O)[C@H](O[C@@H]7O[C@H](CO)[C@@H](O)[C@H](O)[C@H]7O)[C@H]6O[C@@H]6O[C@@H](C)[C@H](O)[C@@H](O)[C@H]6O)CC[C@]5(C)[C@H]4CC[C@]3(C)[C@H]1[C@@H]2C [Gracillin] | -0.154 | -0.0532
Cc1ccc(C(C)C)cc1O [Carvacrol] | -0.132 | -0.173
C[N+](C)(C)CC(=O)O [Betaine] | -0.243 | -0.337
O=C(/C=C/c1ccc(O)c(O)c1)O[C@@H](C(=O)O)[C@@H](O)C(=O)O [Caftaric Acid] | -0.0695 | -0.0835
O=C(O)/C=C/c1ccccc1 [Cinnamic Acid] | -0.0918 | 0.0721
CN[C@@H](C)[C@H]1[C@H](O)C[C@@]2(C)[C@@H]3CC[C@H]4C(C)(C)[C@@H](NC)CC[C@@]45C[C@@]35CC[C@]12C [Cyclovirobuxine D] | -0.023 | 0.0389
Cc1cc(O)c2c(c1)C(=O)c1cccc(O)c1C2=O [Chrysophanol] | 0.0473 | 0.134
COc1cc(-c2oc3cc(O)cc(O)c3c(=O)c2O[C@@H]2O[C@H](CO[C@H]3O[C@H](C)[C@@H](O)[C@H](O)[C@@H]3O)[C@@H](O)[C@H](O)[C@H]2O)ccc1O [Narcissoside; Isorhamnetin-3-O-β-D-rutinoside] | 0.0544 | -0.0269
O=c1c(O)c(-c2ccc(O)c(O)c2)oc2cc(O)cc(O)c12 [Quercetin] | -0.047 | 0.086
O=C1c2ccccc2C(=O)c2c(O)c(O)cc(O)c21 [Purpurin] | -0.0313 | 0.0725
C/C=C/c1cc(OC)c2c(c1)[C@H](C)[C@@H](c1ccc3c(c1)OCO3)O2 [Licarin B] | 0.0776 | 0.192
CC1(C)CC[C@]2(C(=O)O)[C@H](O)C[C@]3(C)C(=CC[C@@H]4[C@@]5(C)CC[C@H](O)C(C)(C)[C@@H]5CC[C@]43C)[C@H]2C1 [Echinocystic acid] | -0.117 | 0.0642
